Test results from PubChem BioAssay.
Unmarked numbers belong to inactive results. How the calls were made is not given here.

Target: Pantothenate synthetase (Mycobacterium tuberculosis (strain ATCC 25618 / H37Rv)) (UniProt P9WIL5)
Assay: Recombinant Mtb pantothenate synthetase (PanC) inhibitors, coupled enzyme, confirmatory (AID 375);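 further: 0% = full reaction with vehicle and 100% = no enzyme background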
Conditions: coupled enzyme assay; at 10 µM, hits give high values

Chain of Pantothenate synthetase (Mycobacterium tuberculosis (strain ATCC 25618 / H37Rv)) (P9WIL5 whole entry, looked up): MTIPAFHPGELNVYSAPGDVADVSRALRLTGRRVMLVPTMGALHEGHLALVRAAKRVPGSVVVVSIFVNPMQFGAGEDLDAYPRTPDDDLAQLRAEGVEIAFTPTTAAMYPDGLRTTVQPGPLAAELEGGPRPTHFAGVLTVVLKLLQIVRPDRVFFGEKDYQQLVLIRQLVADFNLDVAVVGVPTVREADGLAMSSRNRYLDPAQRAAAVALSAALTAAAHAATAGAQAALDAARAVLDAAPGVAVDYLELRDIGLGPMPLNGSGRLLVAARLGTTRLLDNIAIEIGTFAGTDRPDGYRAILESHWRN

SMILES | inhibition [%]
O=C(CN1CCCN(S(=O)(=O)c2ccc(Br)cc2)CC1)Nc1ccc2cn[nH]c2c1 | 0
O=C(CSc1nnc(-c2ccco2)n1-c1ccccc1)N1CCN(C(=O)c2ccco2)CC1 | 0
CCOc1ccc2[nH]c(=O)c(C(c3nnnn3CC3CCCO3)N3CCc4ccccc4C3)cc2c1 (stereo not drawn) | 0
CCn1c(NC(=O)c2cccc(Cn3cc(Cl)cn3)c2)nc2ccccc21 | 0
COc1ccc2c(c1OC)C(=O)OC2Nn1cncn1 (stereo not drawn) | 2
CC(O)c1n(C)c(Cl)c[n+]1C (stereo not drawn) | 3
CCCc1nc2ccccc2c2nc(N)nn12 | 5
CC1(C)CC(=O)c2c(O)cc(O)cc2O1 | 3
CSc1nc2c(c(=O)n1C)SC(C)C2 (stereo not drawn) | 0
Cc1onc(-c2ccccc2)c1C(=O)NCCN1CCOCC1 | 3
COc1ccc(-c2cc3n(n2)CCc2nc4ccccc4n2-3)cc1 | 0
CN(C)CC(C(=O)c1ccccc1)c1ccccc1 (stereo not drawn) | 4
O=C(CN1C(=O)c2ccccc2C1=O)NCC1COc2ccccc2O1 (stereo not drawn) | 0
CC1CN(CC(O)COc2ccc(C(C)C)cc2)CC(C)O1 (stereo not drawn) | 0
O=C(CCc1nc2ccccc2s1)OCC(=O)N1CCN(C(=O)c2ccco2)CC1 | 4
O=C(CN1CCN(c2ccccn2)CC1)N1c2ccccc2CCc2ccccc21 | 0
CCCCC(CC)Cn1c2nc3ccccc3nc2c2c(=N)oc(C)nc21 (stereo not drawn) | 7
CN(C)c1ccc(-c2nn3c(-c4ccc(Cl)cc4Cl)nnc3s2)cc1 | 9
